The nature of assay [1]: qHTS RealTime-Glo MT Cell Viability Assay in HEK293 cells - 16 hour (AID 1224872). Further: nearly all actives have a fitted effect of over 50% in size. Further: potency means the concentration at half of the fitted maximal effect. The method in brief:
(§1)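 Nonlytic real-time viability readout: viable cells convert prosubstrate to NanoLuc substrate, giving luminescence proportional to live cell number. HEK293, 600 cells/well, compound added after 5 h, continuous culture at 37 C.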

A short description of assay [2]: qHTS RealTime-Glo MT Cell Viability Assay in HepG2 cells - 8 hour (AID 1224873). Further: nearly all actives have a fitted effect of over 55% in size. Summed up:
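Real-time viability: cells seeded at 600 per well together with NanoLuc and cell-permeant prosubstrate, compounds added after 5 h incubation. Luminescence tracked at 0, 8, 16, 24, 32 and 40 h of exposure.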

A short description of assay [3]: qHTS RealTime-Glo MT Cell Viability Assay in HEK293 cells - 40 hour (AID 1224874). Further: nearly all actives have a fitted effect of over 50% in size. Further: potency means the concentration at half of the fitted maximal effect. The settings on record: RealTime-Glo luminescence; max response: active compounds read low. The method in brief: (§2)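 Kinetic, non-lysing viability readout. Seed HEK293 (600/well) with reagent, incubate 5 h at 37 C/5% CO2, pin 23 nL compound in DMSO, incubate at 37 C, read luminescence at 0, 8, 16, 24, 32, 40 h.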
Background: qHTS replaces the single test concentration by a dilution series.

Assay [4] is described as follows: A CellTox Green Cytotoxicity Assay to monitor cytotoxicity in HEK293 cells - 24 hour (AID 1224875). Further: series mostly up to about 77 µM; nearly all actives have a fitted effect of over 45% in size. The method in brief:
(§3)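 Real-time, in one plate: 600 HEK293 cells/well with dead-cell DNA dye, pinned compound after 5 h, 37 C incubation over 40 h; viable cells give no appreciable fluorescence.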

Assay [5] is described as follows: qHTS RealTime-Glo MT Cell Viability Assay in HepG2 cells - 32 hour (AID 1224877). Further: nearly all actives have a fitted effect of over 55% in size. The method in brief: (§4)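 Luminescence read-out: viable HepG2 cells reduce a prosubstrate to a NanoLuc substrate, giving a signal proportional to live cell number. Reads taken at 0, 8, 16, 24, 32 and 40 h of compound exposure at 37 C.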
Assay [6] in a line: A CellTox Green Cytotoxicity Assay to monitor cytotoxicity in HepG2 cells - 24 hour (AID 1224878). Further: nearly all actives have a fitted effect of over 45% in size. The method in brief: (§5)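 Cytotoxicity was tracked as dead-cell DNA fluorescence in HepG2 cells treated with test compounds at 37 C; each time-point value comes from one kinetic series spanning 0, 8, 16, 24, 32 and 40 h.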
A short description of assay [7]: A CellTox Green Cytotoxicity Assay to monitor cytotoxicity in HepG2 cells - 40 hour (AID 1224879). Further: nearly all actives have a fitted effect of over 40% in size. The method in brief:
as §5

A short description of assay [8]: qHTS RealTime-Glo MT Cell Viability Assay in HEK293 cells - 0 hour (AID 1224880). Further: top concentration of the series differs between compounds; nearly all actives have a fitted effect of over 45% in size. Summed up: as §2
Assay [9] is described as follows: A CellTox Green Cytotoxicity Assay to monitor cytotoxicity in HEK293 cells - 32 hour (AID 1224881). Further: nearly all actives have a fitted effect of over 40% in size. Summed up: as §3
Assay [10] is described as follows: A CellTox Green Cytotoxicity Assay to monitor cytotoxicity in HepG2 cells - 0 hour (AID 1224882). Further: nearly all actives have a fitted effect of over 35% in size. The method in brief:
as §5

Assay [11] in a line: A CellTox Green Cytotoxicity Assay to monitor cytotoxicity in HepG2 cells - 32 hour (AID 1224883). Further: nearly all actives have a fitted effect of over 50% in size. The method in brief:
as §5

Assay [12] can be described thus: qHTS RealTime-Glo MT Cell Viability Assay in HepG2 cells - 16 hour (AID 1224885). Further: nearly all actives have a fitted effect of over 50% in size. The method in brief: as §4
The nature of assay [13]: qHTS RealTime-Glo MT Cell Viability Assay in HEK293 cells - 24 hour (AID 1224886). Further: nearly all actives have a fitted effect of over 50% in size. Further: potency means the concentration at half of the fitted maximal effect. The method in brief:
as §1

Assay [14] is described as follows: qHTS RealTime-Glo MT Cell Viability Assay in HEK293 cells - 8 hour (AID 1224887). Further: nearly all actives have a fitted effect of over 50% in size. Further: potency means the concentration at half of the fitted maximal effect. The method in brief: as §2
A short description of assay [15]: A CellTox Green Cytotoxicity Assay to monitor cytotoxicity in HEK293 cells - 16 hour (AID 1224888). Further: nearly all actives have a fitted effect of over 35% in size. Summed up:
as §3

Assay [16] is described as follows: qHTS RealTime-Glo MT Cell Viability Assay in HepG2 cells - 0 hour (AID 1224889). Further: nearly all actives have a fitted effect of over 50% in size. The method in brief: as §4
The nature of assay [17]: A CellTox Green Cytotoxicity Assay to monitor cytotoxicity in HepG2 cells - 8 hour (AID 1224890). Further: nearly all actives have a fitted effect of over 45% in size. The method in brief:
as §5

Assay [18] in a line: qHTS assay to identify small molecule antagonists of the estrogen receptor alpha (ER-alpha) signaling pathway using the BG1 cell line in the presence of 0.1 nM 17-beta-estradiol - cell viability counter screen (AID 1259241). Further: nearly all actives have a fitted effect of over 40% in size. The method in brief: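 Estradiol-stimulated (0.1 nM) VM7Luc4E2 cells exposed to compounds 22 hr; viability measured by fluorescence of cleaved CellTiter-Fluor substrate after 30 min.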

Assay [19] in a line: A CellTox Green Cytotoxicity Assay to monitor cytotoxicity in HEK293 cells - 8 hour (AID 1224884). Further: nearly all actives have a fitted effect of over 35% in size. The method in brief:
as §3

A short description of assay [20]: A CellTox Green Cytotoxicity Assay to monitor cytotoxicity in HepG2 cells - 16 hour (AID 1224876). Further: nearly all actives have a fitted effect of over 45% in size. Summed up:
as §5

Each structure is given as a SMILES string. Values without a mark were called inactive. Results filed as inconclusive are left out. Calls of active or inactive are those of the source. The call rests on the fitted dose curve; in most records, active means well fitted curve in the direction sought with a large enough effect in the repeat runs; inconclusive means weak or mixed curves; inactive means no such curve, though single readings can be large; an effect the other way counts as inactive or inconclusive.
On the % scale 0 is the no-effect control and ±100 the full control effect.

As for `OC[C@H](Cc1cccc(O)c1)[C@H](CO)Cc1cccc(O)c1`, the Potency result in assay [1], in [7], in [8], in assay [9], in [11] and in assay [13] was “inactive” each time. Besides, the Potency result in assay [14], in assay [16] and in assay [18] was “inactive” throughout. Moreover, the compound was called inactive in [2], in assay [4], in assay [5], in assay [6], in assay [10] and in assay [12]. Further, the call in [15] and in assay [17] was inactive. For the same compound, the max response in assay [3] was -10.5%.
As to `Oc1ccccc1-c1nnco1`, the Potency result in assay [1], in assay [7], in assay [9], in assay [11], in [19] and in assay [13] was “inactive” in each case. The Potency entry in assay [14] and in assay [18] was “inactive” throughout. Moreover, the call in [2], in assay [4], in assay [5], in [6], in assay [10] and in assay [15] was inactive. Besides, the max response in assay [3] was 2.75%.
`Cc1ccc(C=O)cc1C`: the Potency result in assay [1], in [7], in assay [9], in assay [11], in [13] and in assay [14] was “inactive” each time. The Potency entry in assay [16] and in assay [18] was “inactive” in each case. Also, the compound was called inactive in assay [2], in assay [4], in [20], in assay [5], in assay [10] and in assay [12]. In addition, the result in assay [15] and in assay [17] was inactive. For the same compound, the max response in [3] is 2.17%.
Take `C[C@@H]1O[C@@H](O[C@@H]2[C@@H](O)[C@H](OCCc3ccc(O)c(O)c3)O[C@H](CO[C@@H]3O[C@H](CO)[C@@H](O)[C@H](O)[C@H]3O)[C@H]2OC(=O)/C=C/c2ccc(O)c(O)c2)[C@H](O)[C@H](O)[C@H]1O`: the Potency result in [1], in assay [8], in assay [9], in [13], in [14] and in assay [16] was “inactive” each time. Moreover, the outcome in assay [2], in assay [4], in assay [5], in assay [10], in [12] and in [15] was inactive. Moreover, the result in assay [17] was inactive. Also, in assay [3], the max response was -18.6%.
With `Cc1ccc2ccc(Cl)cc2n1`, the Potency result in assay [1], in assay [7], in assay [8], in assay [9], in assay [11] and in assay [19] was “inactive” each time. Moreover, the Potency entry in assay [13], in assay [14], in assay [16] and in assay [18] was “inactive” in each case. In addition, the compound was called inactive in assay [2], in assay [4], in [20], in [5], in assay [12] and in assay [15]. Further, in assay [17], the compound was classed as inactive. Moreover, the max response in assay [3] was 6.03%.
Take `O=C(OCC(O)CO)c1ccccc1Nc1ccnc2c(C(F)(F)F)cccc12` (configuration not stated): the Potency in assay [1] is 5.35 µM (active); in [3], 3.79 µM (active); in [13], 4.77 µM (active); in assay [14], 3.79 µM (active). Further, the result in [2], in assay [4], in [5], in assay [10], in assay [15] and in [17] was inactive. The Potency result in assay [7], in [8], in assay [9], in [11], in assay [19] and in assay [18] was “inactive” each time.
Take `CCn1ccc(NS(=O)(=O)c2ccc(N)cc2)nc1=O`: the Potency result in assay [1], in assay [7], in assay [8], in [9], in assay [11] and in [19] was “inactive” throughout. In addition, the Potency entry in [13], in [14], in assay [16] and in [18] was “inactive” in each case. Moreover, the compound was classed as inactive in [2], in assay [4], in assay [20], in assay [5], in [10] and in assay [17]. Moreover, in assay [3], the max response was 5.4%.
On to `O=C(c1ccc(O)cc1)c1ccc(O)c(O)c1O`, for which the Potency entry in assay [1], in assay [7], in assay [9], in assay [11], in assay [19] and in [13] was “inactive” each time. Further, in assay [14], the Potency entry was “inactive”. Moreover, the outcome in [2], in assay [4], in assay [5], in [6], in [12] and in assay [15] was inactive. Besides, the outcome in assay [17] was inactive. Moreover, the max response in assay [3] was -10.5%.
With `N#Cc1ccc(C(=O)O)cc1`, the Potency entry in [1], in assay [7], in assay [8], in [9], in assay [11] and in [13] was “inactive” in each case. For the same compound, the Potency entry in [14], in [16] and in [18] was “inactive” in each case. The outcome in [2], in assay [20], in assay [5], in [6], in [10] and in assay [12] was inactive. The call in assay [15] and in [17] was inactive. For the same compound, in assay [3], the max response is 3.59%.
Consider `COCCOCCOCCOCCOCCO`, for which the Potency result in [1], in assay [7], in assay [8], in [9], in [11] and in assay [19] was “inactive” in each case. Besides, the Potency entry in [13], in assay [14], in assay [16] and in assay [18] was “inactive” in each case. For the same compound, the result in assay [2], in assay [20], in [5], in [6], in assay [10] and in [12] was inactive. The compound was classed as inactive in assay [15] and in [17]. For the same compound, the max response in [3] is 0.969%.

For the origin of these results see PubChem BioAssay (Tox21).
